Results on twelve molecules are retold here after PubChem BioAssay (Tox21).

Several values for one entry are separate records, joined by “and”; a condition that tells them apart may be missing. Equal values may be shown once. Inconclusive results are not listed. Some structures have more than one record in an assay (separate samples or runs), and their calls can disagree. Activity calls are given as the source filed them. Unless noted, the call rests on the fitted dose curve; in most records, active means well fitted curve in the direction sought with a large enough effect in the repeat runs; inconclusive means weak or mixed curves; inactive means no such curve, though single readings can be large; an effect the other way counts as inactive or inconclusive.

Test [1] is described as follows: qHTS assay to identify aromatase inhibitors - cell viability counter screen (AID 743084).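 Further: cells stimulated with testosterone during compound exposure; nearly all actives have a fitted effect of over 55% in size.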
Test [2] can be described thus: qHTS assay to identify small molecule that activate the aryl hydrocarbon receptor (AhR) signaling pathway - cell viability counter screen (AID 743086).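 Further: HepG2 liver cells carrying the AhR DRE luciferase reporter; series mostly up to about 70 µM; nearly all actives have a fitted effect of over 45% in size.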 The method in brief: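 HepG2-AhR-luc (HG2L7.5c1) cells, 4000/well, treated 24 h at 37 C with compound; viability measured as CellTiter-Fluor fluorescence after 30 min in the same wells as the luciferase read.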
Background: In qHTS, concentration-response curves come from the screen itself.

Test [3] is described as follows: qHTS assay to identify small molecule antagonists of the peroxisome proliferator-activated receptor gamma (PPARg) signaling pathway - cell viability counter screen (AID 743194). Further: nearly all actives have a fitted effect of over 55% in size. Conditions: Potency: co-treated with 50 nM rosiglitazone. Put shortly:
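Cytotoxicity counter screen in PPARg-bla HEK293H cells, same wells as reporter assay. Compounds plus 50 nM rosiglitazone (final) for 17 h at 37 C, then viability read by CellTiter-Glo luminescence.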

Test [4] in a line: qHTS assay for small molecule agonists of the antioxidant response element (ARE) signaling pathway - cell viability counter screen (AID 743203; calls by dose curve; further: nearly all actives have a fitted effect of over 55% in size; further: potency means the concentration at half of the fitted maximal effect). The method in brief: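 CellSensor ARE-bla HepG2 cells, 2,000 per well, rested 5 hrs at 37C/5% CO2, then exposed to compound in DMSO for 16 hrs; viability read as CellTiter-Glo luminescence after 30 min at room temperature, in the reporter wells.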

Test [5] is described as follows: qHTS assay for small molecule activators of the heat shock response signaling pathway - cell viability counter screen (AID 743209). Further: nearly all actives have a fitted effect of over 50% in size. The method in brief:
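CellSensor HSE-bla HeLa cells, plated overnight at 37 C/5% CO2, were exposed to compounds in DMSO for 5 h at 37 C. Viability was then read in the same wells by CellTiter-Glo luminescence after 30 min at room temperature.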

Test [6] in a line: qHTS assay for small molecule activators of the heat shock response signaling pathway (AID 743210; active means well fitted activation curve with a large enough effect in the signal ratio in the repeat runs, with a control signal flat, not every such curve was filed as active; the % refers to the signal ratio;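 further: HeLa cells with beta-lactamase reporter driven by heat shock elements; series mostly up to about 63 µM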). The method in brief:
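Quantitative high-throughput format using an engineered HeLa line in which heat shock response elements drive beta-lactamase; after 5 h with compound, cells received a B/G FRET substrate and fluorescence was read.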

Test [7] deals with Peroxisome proliferator-activated receptor delta (Homo sapiens) (UniProt Q03181). In words: qHTS assay to identify small molecule agonists of the peroxisome proliferator-activated receptor delta (PPARd) signaling pathway (AID 743212; calls by dose curve). Put shortly: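 Quantitative high-throughput agonist screen in a HEK293H beta-lactamase reporter line under UAS control. Compounds in DMSO, at 37 C. Fluorescence read after 2 h with FRET substrate at room temperature.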

Test [8] can be described thus: qHTS assay to identify small molecule antagonists of the peroxisome proliferator-activated receptor delta (PPARd) signaling pathway - cell viability counter screen (AID 743213). Further: nearly all actives have a fitted effect of over 50% in size. Put shortly: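 Luminescence from CellTiter-Glo, added after the bla read and incubated 30 min at room temperature, gives viability of HEK293H PPARd-bla cells exposed to compounds for 17 h at 37 C with 300 nM L165041.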

The target of test [9] is Peroxisome proliferator-activated receptor delta (Homo sapiens) (UniProt Q03181). As to the kind of experiment: qHTS assay to identify small molecule antagonists of the peroxisome proliferator-activated receptor delta (PPARd) signaling pathway (AID 743215; active means well fitted inhibition curve with a large enough effect in the signal ratio in the repeat runs, not every such curve was filed as active; the % refers to the signal ratio;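 further: cells stimulated with agonist L165041 at 300 nM final during compound exposure; series mostly up to about 62 µM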). Put shortly: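 PPARd UAS-bla HEK293H cells were pre-incubated 5 h at 37 C, then given test compounds in DMSO plus agonist L165041 (300 nM final). After 17 h at 37 C, beta-lactamase FRET substrate was added; fluorescence read after 2 h at room temperature.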

A short description of test [10]: qHTS assay to identify small molecule antagonists of the farnesoid-X-receptor (FXR) signaling pathway - cell viability counter screen (AID 743221; active means well fitted cell-killing curve with a large enough effect in the repeat runs, not every such curve was filed as active; further: nearly all actives have a fitted effect of over 50% in size). The method in brief: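 CellTiter-Glo, 30 min RT, luminescence; same wells as the LiveBLAzer FRET read. Cells: FXR-UAS-bla HEK 293T. Treatment: compound with chenodeoxycholic acid 50 uM final, 16 h at 37 C.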
Test [11] has as its target Vitamin D3 receptor (Homo sapiens) (UniProt P11473). As to the kind of experiment: qHTS assay to identify small molecule agonists of the vitamin D receptor (VDR) signaling pathway (AID 743222; calls by dose curve). The method in brief:
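VDR-bla cells were plated 4 h at 37C/5% CO2, then exposed to compounds in DMSO for 16 h. After LiveBLAzer B/G FRET substrate addition and 2 h at room temperature, beta-lactamase reporter fluorescence was read.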

Test [12] in a line: qHTS assay for small molecule agonists of the antioxidant response element (ARE) signaling pathway (AID 743202; active means well fitted activation curve with a large enough effect in the signal ratio in the repeat runs, not every such curve was filed as active; the % refers to the signal ratio). Put shortly: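 Agonist mode reporter screen: HepG2 cells with ARE-controlled beta-lactamase are incubated with test compounds for 16 h at 37 C, and beta-lactamase activity is measured as fluorescence of cleaved B/G FRET substrate.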
The nature of test [13]: qHTS assay to identify small molecule agonists of the peroxisome proliferator-activated receptor delta (PPARd) signaling pathway - cell viability counter screen (AID 743211). Further: nearly all actives have a fitted effect of over 55% in size. Further: potency means the concentration at half of the fitted maximal effect. Put shortly: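 Multiplexed format: after the 2 h room-temperature LiveBLAzer B/G FRET step, CellTiter-Glo was added to the same wells. Luminescence after 30 min gave cell viability; compound exposure was 17 h at 37C.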

Test [14] concerns the target Bile acid receptor (Homo sapiens) (UniProt Q96RI1). In words: qHTS assay to identify small molecule agonists of the farnesoid-X-receptor (FXR) signaling pathway (AID 743220; active means well fitted activation curve with a large enough effect in the signal ratio in the repeat runs, not every such curve was filed as active; the % refers to the signal ratio). The method in brief:
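Beta-lactamase reporter under UAS control in GeneBLAzer FXR HEK 293T cells (5000/well) measured with LiveBLAzer FRET substrate after 2 h at room temperature. Compound exposure lasted 16 h at 37C.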

Test [15] addresses Vitamin D3 receptor (Homo sapiens) (UniProt P11473). As to the kind of experiment: qHTS assay to identify small molecule antagonists of the vitamin D receptor (VDR) signaling pathway (AID 743223; active means well fitted inhibition curve with a large enough effect in the signal ratio in the repeat runs, not every such curve was filed as active; the % refers to the signal ratio). The method in brief: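 After VDR-bla cells are plated and left 4 h at 37C, DMSO-dissolved compounds and 3 nM (final) calcitriol agonist are added. Incubation continues 16 h at 37C; FRET beta-lactamase substrate then develops 2 h at room temperature.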

The target of test [16] is Peroxisome proliferator-activated receptor gamma (Homo sapiens) (UniProt P37231). As to the kind of experiment: qHTS assay to identify small molecule agonists of the peroxisome proliferator-activated receptor gamma (PPARg) signaling pathway (AID 743094; active means well fitted activation curve with a large enough effect in the signal ratio in the repeat runs, not every such curve was filed as active; the % refers to the signal ratio). Put shortly:
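GeneBLAzer PPARg UAS-bla HEK293H cells carrying a stably integrated beta-lactamase reporter were pre-incubated 5 h at 37C, then exposed to compounds in DMSO for 17 h at 37C; LiveBLAzer B/G FRET substrate was added for 1 h at room temperature and fluorescence read.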

Test [17] shares this target. In words: qHTS assay to identify small molecule antagonists of the peroxisome proliferator-activated receptor gamma (PPARg) signaling pathway (AID 743191; calls by dose curve; further: series mostly up to about 63 µM; nearly all actives have a fitted effect of over 30% in size). The method in brief:
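GeneBLAzer PPARg UAS-bla HEK293H cells, 5 h post-plating, exposed to compounds 17 h at 37C. LiveBLAzer B/G FRET substrate added for 1 h at room temperature; beta-lactamase reporter read by fluorescence intensity.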

Test [18] can be described thus: qHTS assay to identify small molecule agonists of the farnesoid-X-receptor (FXR) signaling pathway - cell viability counter screen (AID 743218). Further: nearly all actives have a fitted effect of over 45% in size. Further: potency means the concentration at half of the fitted maximal effect. The method in brief: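 FXR-UAS-bla HEK 293T cells, plated 5 h at 37 C, were exposed to compounds for 16 h at 37 C. CellTiter-Glo was then added to the same wells as the bla readout; luminescence read after 30 min at room temperature.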

Test [19] concerns the target Aryl hydrocarbon receptor (Homo sapiens) (UniProt P35869). In words: qHTS assay to identify small molecule that activate the aryl hydrocarbon receptor (AhR) signaling pathway (AID 743085).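 Further: HG2L7.5c1 human HepG2 liver cells with stably integrated DRE-driven firefly reporter; series mostly up to about 70 µM; nearly all actives have a fitted effect of over 15% in size.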 The method in brief:
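Reporter assay in engineered HepG2 line HG2L7.5c1, whose plasmid carries twenty dioxin responsive elements upstream of firefly luciferase. Treatment lasted 24 h at 37C; ONE-Glo luminescence gauged induction.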

Peroxisome proliferator-activated receptor delta (Homo sapiens), sequence (Q03181 whole entry, looked up): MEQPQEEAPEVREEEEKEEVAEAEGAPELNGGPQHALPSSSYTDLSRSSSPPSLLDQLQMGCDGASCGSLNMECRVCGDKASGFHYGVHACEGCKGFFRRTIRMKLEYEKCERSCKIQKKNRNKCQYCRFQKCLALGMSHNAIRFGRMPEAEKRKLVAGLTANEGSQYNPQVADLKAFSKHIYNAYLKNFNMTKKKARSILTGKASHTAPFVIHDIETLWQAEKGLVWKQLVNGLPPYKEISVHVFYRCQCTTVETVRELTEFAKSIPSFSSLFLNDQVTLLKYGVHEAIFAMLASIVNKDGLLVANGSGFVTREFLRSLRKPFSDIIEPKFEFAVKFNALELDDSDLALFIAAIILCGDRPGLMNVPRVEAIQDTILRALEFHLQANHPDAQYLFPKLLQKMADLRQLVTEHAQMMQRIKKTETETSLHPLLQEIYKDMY
Peroxisome proliferator-activated receptor gamma (Homo sapiens), sequence (P37231 whole entry, looked up): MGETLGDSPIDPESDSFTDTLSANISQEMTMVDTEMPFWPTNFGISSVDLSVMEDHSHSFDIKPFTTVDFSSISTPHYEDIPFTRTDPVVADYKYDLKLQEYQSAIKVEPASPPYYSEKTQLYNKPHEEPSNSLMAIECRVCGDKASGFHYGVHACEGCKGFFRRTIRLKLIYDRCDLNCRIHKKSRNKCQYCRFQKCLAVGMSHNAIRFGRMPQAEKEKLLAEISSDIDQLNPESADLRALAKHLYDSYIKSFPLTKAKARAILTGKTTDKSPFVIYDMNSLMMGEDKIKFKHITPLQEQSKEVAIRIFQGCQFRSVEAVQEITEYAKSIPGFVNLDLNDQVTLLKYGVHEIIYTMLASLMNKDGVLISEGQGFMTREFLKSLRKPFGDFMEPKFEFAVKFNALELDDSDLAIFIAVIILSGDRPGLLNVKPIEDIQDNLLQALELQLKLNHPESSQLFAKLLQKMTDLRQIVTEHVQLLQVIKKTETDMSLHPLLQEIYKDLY
Bile acid receptor (Homo sapiens), sequence (Q96RI1 whole entry, looked up): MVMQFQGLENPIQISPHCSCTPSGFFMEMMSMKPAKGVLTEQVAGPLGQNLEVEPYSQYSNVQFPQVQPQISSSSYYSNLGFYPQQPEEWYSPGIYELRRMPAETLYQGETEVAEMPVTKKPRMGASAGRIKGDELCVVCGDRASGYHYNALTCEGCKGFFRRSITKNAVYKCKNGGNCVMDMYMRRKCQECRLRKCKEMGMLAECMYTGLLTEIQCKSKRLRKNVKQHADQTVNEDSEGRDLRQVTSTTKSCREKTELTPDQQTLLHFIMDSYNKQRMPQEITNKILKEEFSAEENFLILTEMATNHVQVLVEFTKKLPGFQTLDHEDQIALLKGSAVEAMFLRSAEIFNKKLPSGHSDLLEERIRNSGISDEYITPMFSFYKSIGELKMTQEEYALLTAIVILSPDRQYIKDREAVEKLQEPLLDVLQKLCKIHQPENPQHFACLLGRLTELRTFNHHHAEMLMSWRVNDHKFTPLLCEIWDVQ
Vitamin D3 receptor (Homo sapiens), sequence (P11473 whole entry, looked up): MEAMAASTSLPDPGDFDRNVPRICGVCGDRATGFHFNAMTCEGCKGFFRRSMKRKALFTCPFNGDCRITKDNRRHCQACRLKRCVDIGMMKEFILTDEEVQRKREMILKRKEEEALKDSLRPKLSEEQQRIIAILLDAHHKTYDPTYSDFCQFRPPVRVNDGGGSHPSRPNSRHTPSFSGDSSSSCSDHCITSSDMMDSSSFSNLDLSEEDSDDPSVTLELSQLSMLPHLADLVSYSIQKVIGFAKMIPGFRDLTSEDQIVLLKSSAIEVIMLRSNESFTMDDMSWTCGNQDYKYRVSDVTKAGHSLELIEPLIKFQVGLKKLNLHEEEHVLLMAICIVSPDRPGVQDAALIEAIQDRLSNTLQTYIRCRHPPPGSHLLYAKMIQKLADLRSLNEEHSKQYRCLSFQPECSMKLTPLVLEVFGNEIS
Aryl hydrocarbon receptor (Homo sapiens), sequence (P35869 whole entry, looked up): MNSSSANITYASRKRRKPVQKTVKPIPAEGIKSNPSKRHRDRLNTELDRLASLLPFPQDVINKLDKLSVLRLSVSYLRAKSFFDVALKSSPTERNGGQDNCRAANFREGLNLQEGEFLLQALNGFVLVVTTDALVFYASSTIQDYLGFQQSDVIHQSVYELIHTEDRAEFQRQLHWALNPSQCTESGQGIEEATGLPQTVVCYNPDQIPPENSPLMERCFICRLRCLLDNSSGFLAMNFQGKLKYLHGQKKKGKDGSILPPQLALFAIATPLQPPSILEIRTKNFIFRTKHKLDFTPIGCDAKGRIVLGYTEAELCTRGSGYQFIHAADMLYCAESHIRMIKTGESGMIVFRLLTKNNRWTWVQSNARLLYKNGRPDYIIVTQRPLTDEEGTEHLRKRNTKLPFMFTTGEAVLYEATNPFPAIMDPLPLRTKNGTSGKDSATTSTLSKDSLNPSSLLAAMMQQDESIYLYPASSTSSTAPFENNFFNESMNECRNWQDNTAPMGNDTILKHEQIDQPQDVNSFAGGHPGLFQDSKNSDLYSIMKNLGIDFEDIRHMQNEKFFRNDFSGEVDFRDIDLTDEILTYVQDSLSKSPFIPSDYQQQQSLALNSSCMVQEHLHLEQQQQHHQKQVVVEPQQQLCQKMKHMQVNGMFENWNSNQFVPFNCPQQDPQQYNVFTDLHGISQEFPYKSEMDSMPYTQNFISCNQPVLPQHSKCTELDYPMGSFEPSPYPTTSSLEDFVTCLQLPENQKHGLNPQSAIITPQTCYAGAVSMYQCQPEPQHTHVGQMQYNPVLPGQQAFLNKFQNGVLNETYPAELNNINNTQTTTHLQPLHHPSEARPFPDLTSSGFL

In the case of `CCCCCCCCP(=O)(O)O`, the Potency entry in test [1], in test [2], in test [3], in test [4], in [5] and in test [6] was “inactive” in each case. Besides, the Potency entry in [8], in [9] and in test [10] was “inactive” throughout. For the same molecule, the molecule was called inactive in test [7] and in [11].
Consider `O=C(O)CCCOc1ccc(Cl)cc1Cl`, for which the Potency result in [2], in test [3], in test [12], in test [6], in [13] and in [8] was “inactive” in each case. Moreover, in [10], the Potency result was “inactive”. Also, the Potency result in [4] was “inactive and 27.8 µM (active)”. The molecule was called inactive in test [11].
Consider `CC(=O)NNc1ccccc1`, for which the Potency result in test [1], in test [3], in test [12], in test [5] and in test [15] was “inactive” each time. Besides, the molecule was called inactive in [14] and in test [11].
Consider `CCC1(C2=NCCN2)Cc2ccccc2O1` (stereo not drawn), for which the Potency result in [1], in test [16], in test [17], in test [3], in test [12] and in test [4] was “inactive” throughout. Moreover, the Potency result in test [5], in [6], in [13], in test [8], in test [18] and in [10] was “inactive” throughout. Moreover, the Potency entry in test [15] is “inactive”.
For the molecule `O=C(O)C(F)(F)C(F)(F)C(F)(F)C(F)(F)C(F)(F)F`, the Potency result in test [19], in test [16], in [3], in [12], in [4] and in [5] was “inactive” in each case. Also, the Potency entry in test [6], in test [13], in test [8], in test [9], in [18] and in test [15] was “inactive” throughout. The call in [11] was inactive.
For `COc1cc(C[C@@H](C)N)c(OC)cc1Br`, the Potency entry in [1], in test [17], in test [3], in test [4] and in [5] was “inactive” each time. The values for the Potency in test [13] and in [18] were 62.8 µM (active) and 31.5 µM (active), respectively.
For `COc1cc(CC#N)cc(OC)c1OC`, the Potency result in test [3], in test [12], in test [4], in [5], in test [6] and in test [13] was “inactive” each time. Also, the Potency entry in test [8], in [10] and in [15] was “inactive” each time. Also, the call in test [11] was inactive.
`CC(Oc1cc(Cl)c(Cl)cc1Cl)C(=O)O` (stereo not drawn): the Potency entry in test [1], in [3], in test [4], in test [5], in test [6] and in test [13] was “inactive” each time. Further, the Potency entry in test [9] and in test [18] was “inactive” each time. In addition, in [14], the molecule was called inactive.
As to `CCC1CCC(=O)O1` (stereo not drawn), the Potency entry in [2], in test [4], in [5], in test [6], in test [8] and in [9] was “inactive” throughout. The Potency result in test [18] was “inactive”. Besides, the molecule was called inactive in test [7] and in test [11].
For the molecule `O=C(O)c1ccc(=O)[nH]c1`, the Potency result in [12], in test [4], in test [13], in [8], in test [18] and in test [10] was “inactive” each time. In addition, the Potency entry in test [15] is “inactive”.
As for `CCCN(CCC)C(=O)Cc1c(-c2ccc(Cl)cc2)nc2ccc(Cl)cn12`, the Potency entry in test [1], in [16], in test [3], in [4], in [6] and in test [13] was “inactive” in each case. The Potency result in test [8], in test [9], in test [18] and in test [10] was “inactive” in each case. Moreover, the call in [7] and in test [14] was inactive.
Turning to `CCOC(=O)c1cn2nc(OP(=S)(OCC)OCC)cc2nc1C`, the Potency result in [1], in [3], in [4], in test [5], in test [13] and in test [8] was “inactive” throughout. The Potency result in test [9], in [18] and in [10] was “inactive” throughout. Also, the call in [7] and in [14] was inactive.
